In PubChem BioAssay AID1159580 (chemical genetic matrix, 2015):
In all, about 5,500 compounds went through this assay and about 2,000 (36%) were called active. Not shown: some 18% with an inconclusive outcome. No stated cut-off is given here; in the data, active means normalized growth mostly below about 0.91 (no sharp cut-off); inconclusive means no clear call, values can overlap the other calls; inactive means mostly above about 0.92. The list shows a part of the results.

Assay: chemical genetic growth profiling, strain panel (AID 1159580);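 further: tested at 20 µM; growth read once vehicle control cultures reached saturation at 30 °C; 1 = growth at the plate median or of vehicle wells; lower values mean less growth of the strain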
Conditions: S. cerevisiae deletion strains, growth OD
[1] = locus YDL101C, strain DUN1, hits give low values
[2] = locus YHR030C, strain SLT2, hits give low values

Measured: normalized growth

O=C(Nc1ccc(Cl)cc1Cl)c1cnccn1
active: [2] 0.606 | locus YKL190W, strain CNB1, hits give low values 0.862 | locus YLR039C, strain RIC1, hits give low values 0.788 | locus YLR085C, strain ARP6, hits give low values 0.656
inactive: locus YAL013W, strain DEP1, hits give low values 0.943 | locus YBR229C, strain ROT2, hits give low values 0.963 | locus YCL061C, strain MRC1, hits give low values 0.98 | [1] 0.982 | locus YDL134C, strain PPH21, hits give low values 0.989 | locus YDR150W, strain NUM1, hits give low values 0.989 | locus YEL061C, strain CIN8, hits give low values 0.95 | locus YGR078C, strain PAC10, hits give low values 0.991 | locus YHR087W, strain rtc3, hits give low values 0.973 | locus YJR043C, strain POL32, hits give low values 1.01 | locus YJR075W, strain HOC1, hits give low values 1.01 | locus YLR058C, strain SHM2 (second series), hits give low values 0.975 | locus YLR262C, strain YPT6, hits give low values 0.87 | locus YML094W, strain GIM5, hits give low values 0.91 | locus YMR219W, strain ESC1, hits give low values 0.99 | locus YMR263W, strain SAP30, hits give low values 0.966 | locus YNL153C, strain GIM3, hits give low values 0.98 | locus YNL298W, strain CLA4 (second series), hits give low values 0.911 | locus YNL322C, strain KRE1, hits give low values 0.986 | locus YNR030W, strain Alg12, hits give low values 0.94 | locus YOL006C, strain TOP1, hits give low values 0.773 | locus YPL055C, strain LGE1, hits give low values 0.9 | locus YPL241C, strain CIN2, hits give low values 0.9 | locus YPR135W, strain CTF4, hits give low values 0.768

O=C(Nc1ccc(Cl)cc1Cl)c1cnccc1C(F)(F)F
inactive: locus YAR019C, strain CDC15, hits give low values 0.978 | locus YBL105C, strain PKC1, hits give low values 0.976 | locus YBR135W, strain CKS1, hits give low values 0.981 | locus YBR136W, strain MEC1, hits give low values 0.971 | locus YBR160W, strain CDC28, hits give low values 0.974 | locus YDL017W, strain CDC7, hits give low values 0.984 | locus YDL028C, strain MPS1, hits give low values 0.976 | [1] 0.964 | locus YDL108W, strain KIN28, hits give low values 0.97 | locus YDL132W, strain cdc53, hits give low values 0.972 | locus YDL214C, strain PRR2, hits give low values 0.987 | locus YDR052C, strain DBF4, hits give low values 0.977 | locus YDR054C, strain cdc34, hits give low values 0.977 | locus YDR226W, strain ADK1, hits give low values 0.976 | locus YDR477W, strain SNF1, hits give low values 0.981 | locus YER123W, strain YCK3, hits give low values 0.958 | locus YER133W, strain GLC7, hits give low values 0.976 | locus YFL009W, strain cdc4, hits give low values 0.971 | locus YFL029C, strain CAK1, hits give low values 0.975 | locus YFR003C, strain YPI1, hits give low values 0.977 | locus YFR019W, strain FAB1, hits give low values 0.98 | locus YFR028C, strain CDC14, hits give low values 0.97 | locus YGR040W, strain KSS1, hits give low values 0.977 | locus YGR052W, strain FMP48, hits give low values 1.13 | locus YGR092W, strain DBF2, hits give low values 0.998 | [2] 1.15 | locus YHR079C, strain IRE1, hits give low values 1.09 | locus YHR082C, strain KSP1, hits give low values 1.11 | locus YHR205W, strain SCH9, hits give low values 0.974 | locus YIL147C, strain SLN1, hits give low values 0.971 | locus YJL095W, strain BCK1, hits give low values 1.14 | locus YJL128C, strain PBS2, hits give low values 0.935 | locus YJL157C, strain FAR1, hits give low values 0.973 | locus YJR016C, strain ILV3, hits give low values 0.976 | locus YJR066W, strain TOR1 (second series), hits give low values 1 | locus YJR066W, strain TOR1, hits give low values 1.12 | locus YKL048C, strain ELM1, hits give low values 0.974 | locus YKL067W, strain YNK1, hits give low values 0.981 | locus YKL101W, strain HSL1, hits give low values 0.986 | locus YKL193C, strain SDS22, hits give low values 0.967 | locus YKL203C, strain TOR2, hits give low values 1.05 | locus YLR113W, strain HOG1, hits give low values 1.05 | locus YLR133W, strain CKI1, hits give low values 0.988 | locus YLR403W, strain SFP1, hits give low values 0.967 | locus YML070W, strain DAK1, hits give low values 0.98 | locus YMR001C, strain CDC5, hits give low values 0.972 | locus YMR205C, strain PFK2 (second series), hits give low values 0.993 | locus YMR277W, strain FCP1, hits give low values 0.962 | locus YNL006W, strain LST8, hits give low values 0.973 | locus YNL020C, strain ARK1, hits give low values 0.989 | locus YNL161W, strain CBK1, hits give low values 0.974 | locus YNL183C, strain NPR1, hits give low values 1.1 | locus YNL207W, strain RIO2, hits give low values 0.976 | locus YNL222W, strain SSU72, hits give low values 0.976 | locus YNL307C, strain MCK1 (second series), hits give low values 0.988 | locus YOL078W, strain AVO1, hits give low values 0.975 | locus YOL136C, strain PFK27, hits give low values 0.982 | locus YOR061W, strain CKA2, hits give low values 0.99 | locus YOR119C, strain RIO1, hits give low values 1.01 | locus YOR231W, strain MKK1, hits give low values 1.1 | locus YOR329C, strain SCD5, hits give low values 0.975 | locus YPL031C, strain PHO85, hits give low values 0.977 | locus YPL153C, strain RAD53, hits give low values 0.99 | locus YPL204W, strain HRR25, hits give low values 0.976 | locus YPL209C, strain IPL1, hits give low values 0.967 | locus YPL256C, strain CLN2, hits give low values 1.07 | locus YPR025C, strain CCL1, hits give low values 0.976 | locus YPR106W, strain ISR1, hits give low values 0.972 | locus YPR111W, strain DBF20, hits give low values 0.974 | strain NNK1, hits give low values 0.971 | strain TSCII, hits give low values 0.972
